Source: PubChem BioAssay (NCATS)
Where “and” joins values, the source holds several entries; their conditions need not be identical. Equal values may be shown once. Inconclusive results are not listed. Unmarked numbers belong to inactive results. Calls of active or inactive are those of the source. Calls follow the shape of the dose curve; as a rule, active = well fitted curve in the direction sought with a large enough effect; inconclusive = small, poorly fitted or top-dose-only effect, or another doubt; inactive = no such curve, though single readings can be large; an effect the other way counts as inactive or inconclusive.

Experiments:
[1] = biological target: Cellular tumor antigen p53 (Homo sapiens) (UniProt P04637); experiment: Primary qHTS for small molecule compounds that upregulate eGFP-tagged delta133p53alpha (in N-terminal) cells. (AID 2060322); settings: NCI-H358 eGFP-delta133p53alpha fluorescence, 24 h; activation: hits give high values; also: nearly all actives have a fitted effect of over 75% in size; also: potency is read from the fitted curve at half-maximal effect;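 as to activation: series mostly up to about 56 µM; 0% = DMSO vehicle and 100% = reference activator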
Summary of the method: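 NCI-H358 cells pre-induced 24 h with 10 ng/ml doxycycline to express N-terminal eGFP-delta133p53alpha, then dosed 24 h at 37C without doxycycline; fixed, Hoechst-stained, GFP intensity by laser scanning cytometry, normalized to DMSO (0%) and 57.5 uM 5-azacytidine (100%).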

[2] = biological target: Aldehyde dehydrogenase, mitochondrial (Homo sapiens) (UniProt P05091); experiment: qHTS for Inhibitors of the Aldehyde Dehydrogenase Family (ALDH2) Primary screen (AID 2061308);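 also: plate controls were vehicle for no effect and reference inhibitor for full effect; nearly all actives have a fitted effect of over 55% in size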
[3] = biological target: Retinaldehyde dehydrogenase 3 (Homo sapiens) (UniProt P47895); experiment: qHTS for Inhibitors of the Aldehyde Dehydrogenase Family (ALDH1A3) Primary screen (AID 2061315);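 also: plate controls were DMSO vehicle for no effect and reference inhibitor for full effect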
[4] = BET inhibitor-based combinations targeting novel dependencies in MECOM-rearranged (r) AML: HNT-34 cell line (AID 2202234); also: potency is read from the fitted curve at half-maximal effect; nearly all actives have a fitted effect of over 35% in size
Summary of the method: (§1)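 Seeding density was 500 cells/well, and drug exposure lasted 48 hr under standard culture conditions. Read-out used CellTiter-Glo reagent with a 15 min room-temperature incubation before luminescence measurement; AUC and Z-AUC summarize the normalized responses.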

[5] = BET inhibitor-based combinations targeting novel dependencies in MECOM-rearranged (r) AML: UCSD-AML1 cell line (AID 2202235); also: nearly all actives have a fitted effect of over 40% in size; also: potency is read from the fitted curve at half-maximal effect
Summary of the method: as §1

[6] = BET inhibitor-based combinations targeting novel dependencies in MECOM-rearranged (r) AML: MV-4-11 cell line (AID 2202233); also: nearly all actives have a fitted effect of over 45% in size; also: potency is read from the fitted curve at half-maximal effect
Summary of the method: as §1

[7] = BET inhibitor-based combinations targeting novel dependencies in MECOM-rearranged (r) AML: AML-191 cell line (AID 2202236; also: nearly all actives have a fitted effect of over 35% in size; also: potency is read from the fitted curve at half-maximal effect)
Summary of the method: (§2)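 Readout: CellTiter-Glo luminescence. Exposure: 48 h, 11 concentrations, 500 cells/well. Metric: AUC and within-line Z-AUC after DMSO/empty-well normalization.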

[8] = BET inhibitor-based combinations targeting novel dependencies in MECOM-rearranged (r) AML: AML-194 cell line (AID 2202237; also: potency is read from the fitted curve at half-maximal effect; nearly all actives have a fitted effect of over 40% in size)
Summary of the method: as §2

Sequence of Cellular tumor antigen p53 (Homo sapiens) (P04637 whole entry, looked up): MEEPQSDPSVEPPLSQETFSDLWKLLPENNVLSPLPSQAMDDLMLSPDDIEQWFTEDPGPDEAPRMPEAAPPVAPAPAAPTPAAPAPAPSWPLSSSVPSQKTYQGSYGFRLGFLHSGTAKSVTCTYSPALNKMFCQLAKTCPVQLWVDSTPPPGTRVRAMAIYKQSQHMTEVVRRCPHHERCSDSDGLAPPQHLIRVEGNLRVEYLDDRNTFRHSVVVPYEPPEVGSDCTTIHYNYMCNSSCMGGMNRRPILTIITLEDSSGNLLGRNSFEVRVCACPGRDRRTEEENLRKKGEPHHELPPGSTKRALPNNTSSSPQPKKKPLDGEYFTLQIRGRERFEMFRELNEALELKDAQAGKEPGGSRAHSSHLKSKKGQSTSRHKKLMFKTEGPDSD

Structure (SMILES)	activation [1]	Potency [2]	Potency [3]	Potency [4]	Potency [5]	Potency [6]	Potency [7]	Potency [1]	Potency [8]
O=C(NOCC(O)CO)c1ccc(F)c(F)c1Nc1ccc(I)cc1F (stereo unspecified)	0.955%	inactive	inactive	209 nM (active)					
CN(C)CCCNC(=O)c1ccc(-c2cc(O)c3ncccc3c2)cc1	-8.46% and -17.9%	inactive	inactive		18600 nM (active)				
COc1ccc2cc(-c3nc(-c4ccc(S(C)=O)cc4)[nH]c3-c3ccncc3)ccc2c1 (stereo unspecified)	-7.86% and 8.04%	inactive	inactive		inactive				
Cc1cc(-c2cc(OC(=O)c3ccccc3)ccc2Cl)cc2nnc(Nc3ccc(OCCN4CCCC4)cc3)nc12	-29.5%	inactive	inactive	456 nM (active)		inactive	inactive		
NS(=O)(=O)c1ccc(Nc2nc(OCC3CCCCC3)c3[nH]cnc3n2)cc1	-24.8%	inactive	inactive		10500 nM (active)	3320 nM (active)			
COc1cc2nccc(Oc3ccc(NC(=O)Nc4cc(C)on4)c(Cl)c3)c2cc1OC		inactive	inactive	209 nM (active)	16600 nM (active)	1050 nM (active)	7420 nM (active)	30.6 µM (active) and 21.3 µM (active)	6610 nM (active)
CS(=O)(=O)N1CCN(Cc2cc3nc(-c4cccc5[nH]ncc45)nc(N4CCOCC4)c3s2)CC1	-25.9%	inactive	inactive		468 nM (active)	2090 nM (active)			
CS(=O)(=O)N1CCc2c(-c3cnc(N)nc3)nc(N3CCOCC3)nc21	26%	inactive	inactive		662 nM (active)	4680 nM (active)			
